Reference: ChEMBL document CHEMBL3988442, “University of Dundee, Small-Polar-MMV Screening Library” (2021)
Hit rate of the full screen: of about 48,000 compounds, about 13,000 (27%) showed an effect of 50% or more. This is one part of the list.

System: Wolbachia pipientis
Assay: Anti-Wolbachia Cell-Based Screen
Type: functional
Parameters: scale not given: in the data most compounds retested in dose-response had high values
Settings: 5 µM

SMILES	Percent Effect [%]
CCSc1ccc(C(=O)N2CCC3(CC2)[C@H](O)C[C@@H]3O)s1	100.2
COc1ccc(C(C)N(C)Cc2c(C(C)C)[nH]c3ncccc23)cc1 (centres undefined)	47.71
Cc1ccc(CC(=O)N2Cc3nccn3CC(CN(C)C)C2)cc1.O=C(O)C(F)(F)F (centres undefined)	14
Cc1nc(C)n(CC2CCCN2c2ncnc3sc(C)c(C)c23)n1 (centres undefined)	109.1
CC(C)N1[C@H](CN2CCCC2)C[C@@H]2CN(Cc3cnn(C)c3)CC[C@@H]21	1.544
Cc1nc(C2CCCN(C(=O)c3cnc(C)s3)C2)no1 (centres undefined)	-5.153
Cc1cccc(CCC(=O)Nc2cccnc2N2CCC(O)CC2)c1	-21.77
Cc1cc(C)cc(OCCN(C)Cc2ccc(S(=O)(=O)N(C)C)o2)c1	89.38
Cc1ccc(CNC(=O)c2nc3c(n2C)CCN(c2ncccn2)C3)o1	77.66
CCOc1ccccc1NC(C)C(=O)N(C)Cc1cccc(F)c1 (centres undefined)	13.58
CC(C)(O)CN1CCN(C(=O)C2CSc3ccccc3O2)CC1 (centres undefined)	-0.7844
COc1ccc(C(=O)N2CCO[C@H]3[C@H](OCC4CC4)CC[C@@H]32)cc1F	-4.788
CNC(=O)c1cn2cc(-c3cccc(Cl)c3)n(CC3CC3)c(=O)c2n1	-6.691
Brc1cnc(NCCCOCC2CCOC2)nc1 (centres undefined)	-7.311
Cc1ccc(-n2cc(CN3CCOCC3)c(-c3cccc(C)c3)n2)cc1	0.1947
CCCc1n[nH]c(C2CN(C(=O)CCCn3cccn3)CCO2)n1 (centres undefined)	-7.162
Cc1ccc(-c2cn[nH]c2C2CCCN(c3ncccn3)C2)cc1 (centres undefined)	-14.2
c1ccn2c(C3CCCN3Cc3nc(C4CC4)no3)nnc2c1 (centres undefined)	89.02
CCN(CC1CCCO1)C(=O)Nc1cc(OC)c(OC)cc1C (centres undefined)	1.885
CNC(=O)[C@@H](c1ccccc1F)N1CCC[C@H]1C(=O)NC1CCCC1.Cl	0.555
O=C1CCNc2ncc(-c3cccc(Cl)c3)cc2CN1C1CC1	104.4
CC(C)CN1CCCC1c1cc[nH]n1 (centres undefined)	114.8
CCn1nc(C)c2nc(C(C)C)nc(N3CCCCC3)c21	-10.35
CCc1cc(O)nc(C2CCCN2C(=O)c2cc(CC)on2)n1 (centres undefined)	115.4
CC(C)N1CCCn2c(nc(CNC(=O)c3nccn3C)cc2=O)C1.O=C(O)C(F)(F)F.O=C(O)C(F)(F)F	-1.312

SMILES	Percent Effect [%]
COCCN(C/C=C/c1ccccc1)Cc1ncc[nH]1	16.38
COCC1CN(CC2CC2)Cc2ncn(CC3CC3)c21 (centres undefined)	123
CN(C)C(=O)Cn1c2c(ccc1=O)CC(NCc1cccnc1)CC2 (centres undefined)	-16.54
CN(C)c1ncnc2c1CCN(c1cccc(F)c1)CC2	-12.67
COC1CCN(C(=O)CCn2ccc(=O)[nH]c2=O)CC1	-8.705
CC(C)(C)Oc1ccc(NCC(=O)NCc2ccco2)cc1	90.6
Fc1ccc(OC2CCN(Cc3nnc(-c4ccco4)o3)CC2)cc1	0.5253
CCc1nnc(CNC2CCCN(Cc3noc(C4CC4)n3)C2)o1 (centres undefined)	121.7
CCS(=O)(=O)N1CCc2ccc(=O)n(CC3CC3)c2CC1	-6.425
Cc1nccc(C2CN(Cc3cc[nH]n3)CCO2)n1 (centres undefined)	-9.06
CCc1nc(C2CCCN2Cc2nc3ccccc3o2)no1 (centres undefined)	-3.272
COc1cccn(CC(=O)N(C)CCOc2cc(C)cc(C)c2)c1=O	-7.697
Cc1noc([C@@]23CCO[C@@H]2CCN(C(=O)c2cc(C)c(C)s2)C3)n1	6.303
Cc1cccnc1C(=O)N1CCCC(c2[nH]ncc2S(C)(=O)=O)C1 (centres undefined)	-6.313
CC(C)c1cc(=O)[nH]c(C(C)(C)N)n1.Cl	-9.286
CCC(NCc1ccccn1)c1ccccc1OCC(=O)NC (centres undefined)	13.68
CNC(=O)[C@@H]1C[C@H]2CN(Cc3ccc(C)s3)C[C@H]2N1C(C)=O.O=C(O)C(F)(F)F.O=C(O)C(F)(F)F	111.1
CC(NC(=O)Nc1cccnc1N1CCCC1)c1nncn1C (centres undefined)	-5.724
CN(C)CC(=O)N1C[C@@H](Oc2ccccn2)[C@H]2OCCC[C@H]21	-36.21
COc1cc(OC)c(-n2nnc(C(=O)O)c2C)cc1Cl	-3.799
N#Cc1ccc(OCCN2CCc3c(ncn3C3CC3)C2)cc1	2.68
COCC1CN(C(=O)CS(C)(=O)=O)Cc2ncn(CC3CC3)c21 (centres undefined)	98.19
CC(=O)NCc1cccc(-n2ccnc2-c2cccc(C(=O)O)c2)c1	-20.57
Cc1nc(C)c(CC(=O)NCc2cccnc2OC2CCCC2)c(=O)[nH]1	2.143
Cn1c(Cn2ccnc2)nnc1C1CCN(C(=O)c2ccncc2)CC1	74.15

SMILES	Percent Effect [%]
N#Cc1ccccc1C(=O)N1C[C@@H](CN2CCCCC2)[C@@H](CO)C1	-9.135
Cc1cc(C)nc(N2CCc3ccc(OC(F)F)cc3C2)n1	7.415
CCn1c(CC2CCN(C(=O)C3CC(C(C)C)=NO3)CC2)nn(C)c1=O (centres undefined)	5.338
COCCn1ccnc1C1CCCN(c2ncnc3c2CCC3)C1 (centres undefined)	-0.4091
Cc1ccc(N2CC[C@@H]3[C@@H]2CCN3C(=O)c2cscn2)nn1.O=C(O)C(F)(F)F	-4.198
CC(C)Cc1cc(NC(=O)c2ccccn2)n(C)n1	95.28
O=C(c1ncccn1)N1C[C@@H]2COC[C@]2(c2nnc(C3CC3)o2)C1	-0.5118
O=c1[nH]c(CCN2CCCC(Cn3cncn3)C2)nc2ccccc12 (centres undefined)	2.487
CC(c1ccccc1)N(C)CC(=O)NCCC#N (centres undefined)	10.46
COc1ccc2c(CN3CCN(Cc4cccc(F)c4)CC3)n[nH]c2c1	2.522
Cc1ccc(C(=O)NCC2(O)CCOCC2)cc1F	-12.72
Cc1cc(-c2cnc(N3CCCC3)nc2-c2ccc(C)s2)on1	81.04
COCC(=O)N1CCC2(CC1)CC(OC)CO2 (centres undefined)	-10.72
COCCNC(=O)c1nn(-c2cccc(C(C)C)c2)cc1O	-7.047
Cc1nc(C)c(CC(=O)N2CCC(Oc3ccccc3)CC2)c(=O)[nH]1	3.027
Cn1cccc(NC(=O)NCCc2cccc(O)c2)c1=O	2.871
CNC(=O)[C@@H]1CN(C(=O)C(C)C)C[C@H]1c1ccnc(N2CCCC2)n1.Cl	109.4
C[S+]([O-])c1ccc(NC(=O)CC2=CCCCC2)cc1 (centres undefined)	-2.422
Cc1nc(CN2CCCN(C(=O)C(C)OCC3CC3)CC2)cs1 (centres undefined)	0.6409
Fc1ccccc1CN1CCCN(c2ccc3cc[nH]c3n2)CC1	-2.258
CCn1c(=O)n(Cc2nc(C3CC3)no2)c2ccccc21	-1.691
Cc1nc(CN2CCCN(C(=O)c3ccccn3)CC2)oc1C	3.458
CC1CCN(CC(=O)NC2CCN(C(C)c3ccccc3)CC2)CC1.Cl (centres undefined)	112.7
CCN(CC)C(=O)[C@@H]1C[C@@H](n2cc(-c3cccc(OC)c3)nn2)CN1	-2.078
